Test results taken from PubChem BioAssay.
The source made the active and inactive calls.

molecular target: Luciferin 4-monooxygenase (Photinus pyralis) (UniProt P08659); assay: firefly luciferase enzyme inhibitors, primary screen, biochemical, luminescence, purified enzyme, 2006 set (AID 1141); settings: SteadyGlo luminescence, 30 min, higher = more signal, called active from +8 up or from −8 down;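 further: cell-free assay with purified firefly luciferase at 100 ng per well in PBS; test concentration not given here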
Sequence (P08659 whole entry, looked up): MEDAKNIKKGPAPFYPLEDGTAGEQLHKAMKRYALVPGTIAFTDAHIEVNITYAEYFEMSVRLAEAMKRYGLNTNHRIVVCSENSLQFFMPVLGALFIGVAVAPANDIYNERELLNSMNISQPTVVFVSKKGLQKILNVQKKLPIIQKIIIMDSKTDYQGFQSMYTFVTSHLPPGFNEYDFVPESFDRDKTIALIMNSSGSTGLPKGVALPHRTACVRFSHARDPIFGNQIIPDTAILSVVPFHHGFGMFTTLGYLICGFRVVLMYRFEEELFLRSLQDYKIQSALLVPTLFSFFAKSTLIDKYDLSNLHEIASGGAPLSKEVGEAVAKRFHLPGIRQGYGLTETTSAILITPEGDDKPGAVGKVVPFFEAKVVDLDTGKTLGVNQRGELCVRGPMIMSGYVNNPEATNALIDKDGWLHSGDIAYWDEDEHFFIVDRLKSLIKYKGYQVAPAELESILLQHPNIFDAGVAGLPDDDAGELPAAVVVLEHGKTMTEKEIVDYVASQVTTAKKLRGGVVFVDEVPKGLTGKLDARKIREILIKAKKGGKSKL

z-score, inactive:
O=C1[C@H]2[C@H]3[C@H](O)[C@H](O)CC(=NO[C@@H]4O[C@H](CO)[C@@H](O)[C@H](O)[C@H]4O)[C@@H]3CC[C@H]2C(=O)N1C[C@@H]1CCCO1 0.954
O=C1[C@H]2[C@H]3[C@H](O)[C@H](O)CC(=NOC[C@@H](O)COCc4ccco4)[C@@H]3CC[C@H]2C(=O)N1Cc1ccccc1 1.2
CCOC(=O)[C@H](Cc1ccccc1)NC(=O)CCC1CC(OC(=O)NCCc2ccc(F)cc2)CC2(CCCC(COC(=O)NCc3cccc(C(F)(F)F)c3)O2)O1 (stereo partly specified) 0.871
O=C1C=C[C@@H](O)[C@@H]2[C@@H]3C(=O)N(C4CCCCC4)C(=O)[C@@H]3CC[C@@H]12 -0.611
CCN1C(=O)[C@H]2[C@@H]3C(=CC[C@H]2C1=O)C(=O)[C@H]1O[C@H]1[C@H]3O -0.415
CCOC(=O)[C@H](Cc1ccccc1)NC(=O)CCC1CC(OC(=O)NCc2ccc3c(c2)OCO3)CC2(CCCC(COC(=O)NCCOc3ccccc3)O2)O1 (stereo partly specified) 0.289
CCN1C(=O)[C@H]2[C@H]3[C@H](O)[C@H](O)CC(=NO[C@H](C)c4cn([C@H](CO)Cc5ccccc5)nn4)[C@@H]3CC[C@H]2C1=O 0.275
COC(OC)[C@@H](C)[C@H](OC)[C@@H](C)[C@H](OC)c1ccccc1 -1.67
CO[C@@H]1COC(=O)[C@H](CCSC)NC(=O)CC=C[C@@H](C)COC(=O)[C@@H]2CCCN2C(=O)CC=C[C@H]1C -0.0167
CC(C)=NO[C@H](C)c1cn([C@@H]2COC[C@H]2O)nn1 0.0821
CC(C)=NOC(C)CN1CCCc2nc(C)c(C)cc21 (stereo unspecified) 0.57
CC#CCOCCC=C1c2ccccc2[C@@H](OC)[C@@H]1C -0.693
O=C1[C@H]2[C@H]3[C@H](O)[C@H](O)CC(=NO[C@@H]4O[C@H](CO)[C@@H](O)[C@H](O)[C@H]4O)[C@H]3CC[C@H]2C(=O)N1C[C@@H]1CCCO1 0.569
O=C1C[C@H](c2ccccc2)[C@H](c2ccc(Br)cc2)O1 -1.8
CO[C@H]1COC(=O)CC=C[C@@H](C)COC(=O)[C@H]2CCCN2C(=O)CC=C[C@H]1C -1.32
O=C(NN=C1C[C@@H](O)[C@@H](O)[C@@H]2[C@@H]3C(=O)N(Cc4ccccc4)C(=O)[C@@H]3CC[C@H]12)OCc1ccccc1 0.534
